PubChem BioAssay (NCI)
Compounds without any hit were thinned out: in the full panel of roughly 83,000, 20% have a hit.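 The endpoint reported here, percent growth, reads 100 for growth as untreated, 0 for no net growth and -100 for all cells dead.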 Unmarked numbers belong to inactive results. Active and inactive are the calls of the source. The calls were made as follows: active = growth percent below 10; inactive = the rest.

What was measured:
Assay in all cases: NCI-60 one-dose screen, 48 h (100 = growth as untreated, 0 = no growth, -100 = all killed)
Settings in all cases: 10 µM unless noted
[1] = system: NCI-H23 lung
[2] = system: NCI-H226 lung
[3] = system: NCI-H322M lung
[4] = system: HOP-62 NSCLC
[5] = system: NCI-H460 lung
[6] = system: HOP-92 NSCLC
[7] = system: A549/ATCC NSCLC
[8] = system: 786-0 renal
[9] = system: DU-145 prostate
[10] = system: K-562 leukemia
[11] = system: MALME-3M melanoma
[12] = system: MDA-MB-231 breast
[13] = system: RXF 393 renal
[14] = system: SF-268 CNS
[15] = system: SF-539 CNS
[16] = system: UACC-257 melanoma
[17] = system: M14 melanoma
[18] = system: COLO 205 colon
[19] = system: SF-295 CNS
[20] = system: NCI-H522 lung

Compound	growth [1]	growth [2]	growth [3]	growth [4]	growth [5]	growth [6]	growth [7]	growth [8]	growth [9]	growth [10]	growth [11]	growth [12]	growth [13]	growth [14]	growth [15]	growth [16]	growth [17]	growth [18]	growth [19]	growth [20]
COc1ccc2nc(-c3cc(-c4cc(OC)c(OC)c(OC)c4)n[nH]3)[nH]c2c1	7.44% (active)	-48.9% (active)	31.1%	-1.25% (active)	25.2%	22%	6.33% (active)	59.5%	11.8%	-10.7% (active)	-40.4% (active)	36.2%	45.8%	10.7%	34.4%	-13.4% (active)	9.11% (active)			
COc1ccc(-c2n[nH]nc2-c2cc3ccccc3s2)cc1O	27.9%	51.6%	58.8%	24.1%	10.1%	49.9%	15%	33.6%	25.1%	5.55% (active)	74.7%	-3% (active)	16.4%	37%	-13.4% (active)	50.2%	12.4%	51.4%	26.9%	
COc1cc(-c2cc3ncccc3c3nc(OCCN(C)C)c4cccnc4c23)cc(OC)c1OC	13.4%	-5.43% (active)	17.9%	-45.6% (active)	-50.8% (active)	-8.69% (active)	-37.7% (active)	-88.5% (active)	1.52% (active)	7.73% (active)	8.86% (active)	20.2%	-72.1% (active)	23.1%	17.9%	15.1%	23%	3.65% (active)	9.6% (active)	
COc1ccc(C2NC(=O)Nc3ccccc32)c(OC)c1 (configuration not stated)	102%	89.7%	96.6%	98.5%	101%	86.7%	98.4%	103%	112%	93.7%	85.6%	94.7%	110%	100%	93.8%		95.6%	112%	94.2%	
Cc1ccc2oc(=O)cc(-c3sc(N4CCCCC4)nc3-c3ccccc3)c2c1	90.9%	90.4%	81.8%	89.7%	91.1%	92.1%	99.6%	99.8%	98.5%	97.8%	86%	88.1%	101%	87.9%	94.7%	105%	97.3%		102%	
O=C(O)c1cccc2c1-c1ccc(Cl)cc1C2	106%	100%	97.1%	106%	113%	112%	105%	110%	110%	97.9%		108%	124%	107%	104%	107%	120%	114%	116%	
C=C1C(=O)O[C@H]2[C@H]1CC/C(COC(=O)NCc1c[nH]c3ccccc13)=C\CC[C@@]1(C)O[C@@H]21	68.3%	88.8%	84.5%	65.2%	74.7%	107%	82.5%	44.6%	29.2%	12.7%	52.7%	42%	17.5%	70.8%	7.38% (active)	75.2%	48.7%	-20.4% (active)	94.6%	
O=C1/C(=C\c2ccco2)SC(=S)N1CCc1ccc(O)cc1	101%	101%	90.6%	98.1%	106%	61.2%	99.7%	99.4%	67.8%	84.8%	82%	80.5%	98.3%	94.8%	88.5%	90.1%	96%	126%	105%	
COc1ccc(/C=C(\C#N)c2cc3ccccc3n2S(C)(=O)=O)cc1	89.8%	89.7%	99.6%	91.5%	105%	86.5%	104%	99.9%	98.2%	30.8%	66.5%	85.4%	78.1%	88%	79.1%	90.2%	56.1%	111%	71.6%	
COC(=O)[C@]12CC[C@@H](C)[C@H](C)[C@@H]1C1=CC[C@@H]3[C@@]4(C)C[C@@H](O)OC[C@](C)(C=O)C4C(=O)C[C@@]3(C)[C@]1(C)CC2 (some centres not stated)	5.09% (active)	-21.5% (active)	27.6%	13%	-13% (active)	-28.6% (active)	7.39% (active)	2.91% (active)	14.5%	3.89% (active)	-8.79% (active)	-14.9% (active)	-7.01% (active)	34.9%	7.45% (active)		6.13% (active)	-94.4% (active)	1.62% (active)	
O=C(O)c1cccc2c1C(=O)N(c1ccc3c(c1)Cc1ccccc1-3)C2=O	122%	111%	111%	112%	117%	109%	98.6%	107%	116%	105%		113%	110%	117%	110%	109%	119%		121%	92.3%
C#CCN=C[C@]12CC[C@@H](C(=C)C)[C@@H]1[C@H]1CC[C@@H]3[C@@]4(C)CCC(=O)C(C)(C)[C@@H]4CC[C@@]3(C)[C@]1(C)CC2	50.5%	73.2%	103%	88.8%	70.8%	65.4%	46.1%	74.9%	67.9%	28.1%	81.8%	83.8%	80.3%	71.3%	80.2%	55.6%	63.1%	65.8%	68.5%	
Cc1ccc(Cc2cnc(NC(=O)/C=C/c3cccc(C)c3)s2)cc1	13.3%	36.8%	46.1%	18.5%	1.93% (active)	70.4%	16.1%	17.8%	16.2%	13.7%	31.4%	3.61% (active)	-0.16% (active)	44.7%	-30.1% (active)	67.7%	-12.4% (active)	-4.26% (active)	-13.6% (active)	
CC(C)=CCC[C@](C)(O)[C@H]1CC[C@]2(C)[C@@H]1CC[C@@H]1[C@@]3(C)C/C(=C/c4ccc(Br)cc4)C(=O)C(C)(C)[C@@H]3CC[C@]12C	85.3%	82.7%	101%	98.5%	96.3%	75.5%	76.6%	93.8%	85.6%	85.2%	88.7%	85.8%	92.9%	92.6%	99.5%	91.2%	80.3%	99.1%	101%	
CN1CCN(c2ccc3nc(-c4[nH]ncc4Nc4ncnc5c4OCCCN5)[nH]c3c2)CC1	-53.9% (active)	-76.4% (active)	-67.3% (active)	-48.4% (active)	-69.8% (active)		-63% (active)	-59.3% (active)	-27.6% (active)	7.54% (active)	-76.1% (active)	-37.8% (active)	-89.3% (active)	-51% (active)	-86.7% (active)	-20.5% (active)	-74.9% (active)	-72.5% (active)	-90.4% (active)	-26.2% (active)
O=C(O[C@@H]1Cc2c(O)cc(O)cc2O[C@@H]1c1cc(O)c(O)c(O)c1)c1cc(O)c2c(c1)OCO2	92.6%	93%	107%	98.5%	105%	95.1%	82.5%	94.4%	99.7%	91%	108%	101%	111%	97%	108%	83%	91.9%	104%	103%	
